Data as given in PubChem BioAssay AID1159580 (chemical genetic matrix, 2015).
“And” between values parts separate entries of the source, which are not always exact repeats. Identical values can stand only once. Out of some 5,500 compounds screened, about 2,000 (36%) were called active. Another 18% or so got no clear call; they are omitted. No stated cut-off is given here; in the data, active means normalized growth mostly below about 0.91 (no sharp cut-off); inconclusive means no clear call, values can overlap the other calls; inactive means mostly above about 0.92. This is one part of the list.

Test: chemical genetic growth profiling, strain panel (AID 1159580);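 further: tested at 20 µM; growth read once vehicle control cultures reached saturation at 30 °C; 1 = growth at the plate median or of vehicle wells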
Details: S. cerevisiae deletion strains, growth OD

Measured: normalized growth

CC(CN(C)C)CN1c2ccccc2CCc2ccccc21 (stereo not given)
active: locus YAL021C, strain ccr4, stronger effect = lower value 0.893 | locus YDR137W, strain rgp1, stronger effect = lower value 1.2 [resistant] | locus YHR013C, strain ard1, stronger effect = lower value 0.833
inactive: locus YAL013W, strain DEP1, stronger effect = lower value 1 | locus YAL026C, strain drs2, stronger effect = lower value 0.982 | locus YAL030W, strain snc1, stronger effect = lower value 0.977 | locus YAL040C, strain CLN3, stronger effect = lower value 1.03 | locus YBL061C, strain skt5, stronger effect = lower value 0.984 | locus YBR009C, strain hhf1, stronger effect = lower value 0.972 | locus YBR021W, strain FUR4, stronger effect = lower value 1.01 | locus YBR023C, strain chs3, stronger effect = lower value 0.975 | locus YBR171W, strain sec66, stronger effect = lower value 0.963 | locus YBR229C, strain ROT2, stronger effect = lower value 1.01 | locus YBR231C, strain swc5, stronger effect = lower value 0.976 | locus YBR279W, strain paf1, stronger effect = lower value 0.988 | locus YCL011C, strain gbp2, stronger effect = lower value 0.973 | locus YCL016C, strain dcc1, stronger effect = lower value 0.974 | locus YCL029C, strain bik1, stronger effect = lower value 1.02 | locus YCL061C, strain MRC1 (second series), stronger effect = lower value 1.01 | locus YCL061C, strain MRC1, stronger effect = lower value 0.986 | locus YCL069W, strain vba3, stronger effect = lower value 0.969 | locus YCR088W, strain abp1, stronger effect = lower value 0.977 | locus YDL005C, strain med2, stronger effect = lower value 0.973 | locus YDL035C, strain GPR1, stronger effect = lower value 1.01 | locus YDL040C, strain nat1, stronger effect = lower value 0.976 | locus YDL074C, strain BRE1, stronger effect = lower value 1.02 | locus YDL101C, strain DUN1, stronger effect = lower value 1 | locus YDL134C, strain PPH21, stronger effect = lower value 1.01 | locus YDL185W, strain tfp1, stronger effect = lower value 1.02 | locus YDL192W, strain arf1, stronger effect = lower value 1.01 | locus YDR001C, strain nth1, stronger effect = lower value 0.977 | locus YDR069C, strain doa4, stronger effect = lower value 0.921 | locus YDR101C, strain arx1, stronger effect = lower value 1.02 | locus YDR150W, strain NUM1, stronger effect = lower value 1.02 and 1.01 | locus YDR159W, strain sac3, stronger effect = lower value 0.977 | locus YDR162C, strain NBP2, stronger effect = lower value 1.01 | locus YDR195W, strain ref2 0.999 | locus YDR297W, strain sur2, stronger effect = lower value 0.975 | locus YDR318W, strain mcm21, stronger effect = lower value 1.02 | locus YDR334W, strain swr1, stronger effect = lower value 0.946 | locus YDR335W, strain msn5, stronger effect = lower value 0.975 | locus YDR363W, strain ESC2, stronger effect = lower value 0.993 | locus YDR388W, stronger effect = lower value 1.02 | locus YDR392W, strain spt3, stronger effect = lower value 0.96 | locus YDR502C, strain sam2, stronger effect = lower value 1.03 | locus YEL003W, strain gim4, stronger effect = lower value 0.965 | locus YEL037C, strain rad23, stronger effect = lower value 0.954 | locus YEL061C, strain CIN8 (second series), stronger effect = lower value 0.96 | locus YEL061C, strain CIN8, stronger effect = lower value 1.01 | locus YER002W, strain NOP16, stronger effect = lower value 1.01 | locus YER015W, strain faa2, stronger effect = lower value 0.961 | locus YER016W, strain bim1, stronger effect = lower value 0.975 | locus YER110C, stronger effect = lower value 1.02 | locus YER111C, strain swi4, stronger effect = lower value 0.974 | locus YER155C, strain BEM2 (second series), stronger effect = lower value 0.948 | locus YER155C, strain BEM2, stronger effect = lower value 1 | locus YER167W, strain BCK2, stronger effect = lower value 1.01 | locus YFR010W, strain ubp6, stronger effect = lower value 0.954 | locus YGL078C, strain dbp3, stronger effect = lower value 1.01 | locus YGL086W, strain mad1, stronger effect = lower value 1.01 | locus YGL167C, strain pmr1, stronger effect = lower value 0.98 | locus YGL173C, strain kem1, stronger effect = lower value 0.972 | locus YGL227W, strain vid30, stronger effect = lower value 0.978 | locus YGL240W, strain doc1, stronger effect = lower value 0.969 | locus YGL248W, strain PDE1, stronger effect = lower value 0.996 | locus YGL253W, strain hxk2, stronger effect = lower value 0.977 | locus YGR078C, strain PAC10, stronger effect = lower value 1.01 | locus YGR135W, strain pre9, stronger effect = lower value 1.02 | locus YGR229C, strain SMI1, stronger effect = lower value 0.978 | locus YGR252W, strain gcn5, stronger effect = lower value 0.97 | locus YHR027C, strain rpn1, stronger effect = lower value 0.966 | locus YHR030C, strain SLT2, stronger effect = lower value 1.02 and 0.988 | locus YHR079C, strain IRE1 (second series), stronger effect = lower value 1.01 | locus YHR079C, strain IRE1, stronger effect = lower value 0.981 | locus YHR094C, strain hxt1, stronger effect = lower value 1.01 | locus YHR129C, strain ARP1, stronger effect = lower value 1.01 | locus YHR142W, strain chs7, stronger effect = lower value 0.971 | locus YHR200W, strain rpn10, stronger effect = lower value 1.03 | locus YIL066C, strain RNR3, stronger effect = lower value 1 | locus YIL073C, strain SPO22, stronger effect = lower value 1.07 | locus YIL125W, strain kgd1, stronger effect = lower value 1.01 | locus YIR030C, strain dcg1, stronger effect = lower value 1.01 | locus YJL092W, strain hpr5, stronger effect = lower value 0.936 | locus YJL095W, strain BCK1 (second series), stronger effect = lower value 0.984 | locus YJL095W, strain BCK1, stronger effect = lower value 0.984 and 0.986 | locus YJL115W, strain asf1, stronger effect = lower value 0.957 | locus YJL129C, strain trk1, stronger effect = lower value 0.973 | locus YJL134W, strain LCB3, stronger effect = lower value 1 | locus YJL154C, strain vps35, stronger effect = lower value 0.978 | locus YJL164C, strain tpk1, stronger effect = lower value 0.973 | locus YJL166W, strain qcr8, stronger effect = lower value 0.963 | locus YJL168C, strain set2, stronger effect = lower value 1.02 | locus YJL187C, strain SWE1 (second series), stronger effect = lower value 0.988 | locus YJL187C, strain SWE1, stronger effect = lower value 0.965 | locus YJR043C, strain POL32, stronger effect = lower value 1
